# Screening data from PubChem.
# Sfp inh – qHTS Assay for Inhibitors of Bacillus subtilis Sfp phosphopantetheinyl transferase (PPTase). AID 1490, 2009. 4'-phosphopantetheinyl transferase ffp (Bacillus subtilis), Q9F4F7. Potency, µM, actives largely listed as inhibitors. 3.5% of 310,000 active. Biochemical Sfp PPTase activity, qHTS;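 also: the enzyme is Sfp with the accession as filed and its product quenches rhodamine fluorescence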
#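 Step 1, compound plus 15 nM Sfp-PPTase, 15 min, room temperature. Step 2, add rhodamine-CoA (5 uM) and BHQ-2-YbbR (12.5 uM). Step 3, read 525/598 nm fluorescence at 0 and 30 min.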
# Tau fluor cs – Counterscreen qHTS for Inhibitors of Tau Fibril Formation, Fluorescence Polarization; tau K18 P301L Alexa594 fluorescence, heparin fibrillization; Potency, µM (series often up to 57.7 µM); 0.93% of 280,000 active; also: nearly all actives have a fitted effect of over 55% in size
#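 Human tau K18 P301L (15 uM unlabeled, 0.24 uM Alexa 594-labeled) in 100 mM sodium acetate pH 7 with 20 uM heparin, 6 hr at 37 C. ThT 30 uM added, 1 hr ambient; Alexa 594 FP and total fluorescence read at 555/632 nm.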
# Tau ThT inhib – qHTS for Inhibitors of Tau Fibril Formation, Thioflavin T Binding. Microtubule-associated protein tau (Homo sapiens), P10636. recombinant tau K18 P301L (four-repeat tau fragment), heparin-induced fibrillization, ThT fluorescence. Potency, µM (titrated, usually from 57.4 µM), usual class: inhibitors. 2.1% of 270,000 active; also: nearly all actives have a fitted effect of over 55% in size
# Target sequence (P10636 561-689 P618L limits assumed): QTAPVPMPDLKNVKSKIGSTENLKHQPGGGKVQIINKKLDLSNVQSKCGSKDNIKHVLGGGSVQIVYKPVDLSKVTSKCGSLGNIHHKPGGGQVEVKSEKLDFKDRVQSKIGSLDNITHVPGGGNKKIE
#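 Heparin-induced (20 uM) aggregation of recombinant human K18 P301L tau, 15 uM unlabeled with 0.24 uM labeled, pH 7 acetate buffer, 6 hr at 37 C with compound. Fibrils quantified by 30 uM ThT fluorescence after 1 hr ambient incubation.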
# PLK1 PBD inh – qHTS for Inhibitors of PLK1-PDB (polo-like kinase 1 - polo-box domain): Primary Screen | 2.8% of 360,000 active | Plk1 PBD binding of FITC phosphopeptide, fluorescence polarization | Potency, µM, actives largely listed as inhibitors | Serine/threonine-protein kinase PLK1 (Homo sapiens), P53350; also: series mostly up to about 57 µM; nearly all actives have a fitted effect of over 65% in size
# Target sequence (P53350 whole entry, looked up, the tested form may be a part): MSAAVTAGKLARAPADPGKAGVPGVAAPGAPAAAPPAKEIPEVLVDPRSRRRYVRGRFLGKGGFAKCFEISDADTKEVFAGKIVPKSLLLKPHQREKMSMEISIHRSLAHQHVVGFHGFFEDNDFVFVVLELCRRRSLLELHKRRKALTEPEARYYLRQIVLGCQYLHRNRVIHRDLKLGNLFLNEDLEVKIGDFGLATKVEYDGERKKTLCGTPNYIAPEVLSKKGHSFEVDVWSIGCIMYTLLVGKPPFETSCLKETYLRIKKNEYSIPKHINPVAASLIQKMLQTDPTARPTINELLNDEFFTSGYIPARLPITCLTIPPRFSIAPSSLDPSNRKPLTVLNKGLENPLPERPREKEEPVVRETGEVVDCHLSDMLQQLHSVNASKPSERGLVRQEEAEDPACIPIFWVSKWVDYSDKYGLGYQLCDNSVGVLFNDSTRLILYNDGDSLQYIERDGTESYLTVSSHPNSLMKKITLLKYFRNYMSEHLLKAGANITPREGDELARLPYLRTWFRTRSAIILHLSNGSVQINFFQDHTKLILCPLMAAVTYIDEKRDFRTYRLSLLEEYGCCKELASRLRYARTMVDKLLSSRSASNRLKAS
# VDR inhibitor – Inhibitors of the vitamin D receptor (VDR): qHTS. Vitamin D3 receptor (Homo sapiens), P11473. VDR-SRC2-3 peptide fluorescence polarization, 2 h. Potency, µM, most hits filed as inhibitors. 0.93% of 400,000 active
#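 Two reagent solutions held at 4 deg C in the dark were dispensed, compounds pinned at 23 nl, and the mixture incubated 2 h at room temperature. Read-out: fluorescence polarization of VDR–SRC2-3 peptide binding.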
# Tau FP inhib – qHTS for Inhibitors of Tau Fibril Formation, Fluorescence Polarization | Microtubule-associated protein tau (Homo sapiens), P10636 | K18 P301L tau heparin fibrillization, Alexa594 FP, 6 h | Potency, µM (series often up to 57.7 µM), actives largely listed as inhibitors | 0.39% of 280,000 active | AID 1468, 2008; also: nearly all actives have a fitted effect of over 55% in size
#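 Steps: dispense K18 P301L tau (15 uM plus 0.24 uM Alexa 594 tracer, final) in pH 7 sodium acetate; add compound; add heparin (20 uM final); incubate 6 hr, 37 C; add ThT (30 uM final); after 1 hr ambient, read FP.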
# A number is an active result; - = inactive; ? = inconclusive; . = not tested or not shown; ! = a repeat was not active; [ ] = another dose, or the depositor's remark. Hits are enriched below; roughly 6% of the tested compounds scored in any of these assays. Calls follow the shape of the dose curve; as a rule, active = well fitted curve in the direction sought with a large enough effect; inconclusive = small, poorly fitted or top-dose-only effect, or another doubt; inactive = no such curve, though single readings can be large; an effect the other way counts as inactive or inconclusive.
SMILES,Sfp inh,Tau fluor cs,Tau ThT inhib,PLK1 PBD inh,VDR inhibitor,Tau FP inhib
COc1ccc(CN=Cc2[nH]c3ccc(Br)c(Cl)c3c2O)cc1,-,?,16µM,?,?,?
COc1ccccc1CNC(=O)CC(NS(=O)(=O)c1ccc(C)cc1)c1ccco1 (stereo not drawn),-,-,?,26.7µM,?,-
CC(=O)CSc1nsc(SCC(C)=O)c1C#N,-,-,15.8µM,?,-,?
CCSc1ncc(/C=N/Nc2ccccc2)n1C,-,?,4.5µM,7.5µM,-,?
COc1ccc(-c2nnc3sc(C(C)N4C(=O)c5ccccc5C4=O)nn23)cc1 (stereo not drawn),-,-,-,24µM,?,-
CCOC(=O)c1ccc(NC(=S)N2CCCC(C(=O)OCC)C2)cc1 (stereo not drawn),-,-,-,-,-,-
Cc1ccccc1CS(=O)(=O)c1ncc(Cl)c(C(=O)Nc2ccc(F)cc2)n1,?,.,.,19µM,-,.
COc1cccc(NC(=O)c2nn(-c3ccc(C)cc3)c(=O)n(C)c2=O)c1,.,-,?,.,-,-
Cc1ccc(C(=O)Nc2sc3c(c2C(=O)O)CCCC3)o1,-,.,.,-,-,.
Cc1cc(C)n2[nH]c(=O)c(N=Nc3ccc(S(N)(=O)=O)cc3)c2n1,-,-,?,-,-,-
COc1cccc(OC)c1C(=O)NC(=S)N1CCCCC1c1cccnc1 (stereo not drawn),-,.,.,-,-,.
CCN1/C(=C/C=C/c2sc3ccccc3[n+]2CC)Sc2ccccc21,79µM,.,.,-,7.9µM!,.
O=C(Cc1ccc(NC(=O)N2CCSc3ncccc32)cc1)NCc1ccccc1,.,-,-,.,-,-
COc1ccc(-c2nc(C)ncc2N=Nc2ccccc2)cc1,-,?,?,-,-,-
COC(=O)c1cnn(-c2ccc(C(=O)Nc3cccc(C(C)=O)c3)cc2)c1N,.,-,-,.,-,-
Cc1ccc(/C=C/C(=O)Nc2cc(S(N)(=O)=O)ccc2O)cc1,28µM,-,?,21µM,?,-
Cc1csc(NC(=O)CSc2nc3[nH]ncc3c(=O)[nH]2)n1,-,-,-,21µM,?,-
COc1cc2c(cc1OC)C(c1ccccc1)CN(C)CC2 (stereo not drawn),-,-,-,.,-,-
Cc1cccc(N2C(=O)C(Cl)=C(N3CCOCC3)C2=O)c1,3.5µM,?,16µM,-,?,25µM
Cc1cccc(-n2cnc(C(=O)N3CCN(C)CC3)c2)n1,-,-,-,-,-,-
O=c1[nH]cnc2c1C(c1ccccc1)c1c(nc[nH]c1=O)O2,-,.,.,-,-,.
CCC1CN(C(=O)N2CCC(C(=O)N3CCN(c4cccc(C)c4C)CC3)CC2)c2ccccc2O1 (stereo not drawn),.,5µM[quencher],-,.,-,-
Cc1ccc2c(nc3s/c(=C\c4ccc(-c5ccccc5C(=O)O)o4)c(=O)n32)c1C,-,.,.,-,-,.
Cc1ccc2c(c1)[C@H]1[C@H](CO2)[C@H](c2ccccc2)[C@]2(C)C(=O)Nc3cc(F)ccc3C(=O)N12,.,.,.,-,-,.
Cc1cccc(N2CCN(C(=O)Cc3ccccc3[N+](=O)[O-])CC2)c1C,-,.,.,-,-,.
SMILES,Sfp inh,Tau fluor cs,Tau ThT inhib,PLK1 PBD inh,VDR inhibitor,Tau FP inhib
CCOc1ccc(CCNC(=O)/C=C/c2ccco2)cc1OCC,-,.,.,-,-,.
CC(=O)Nc1cccc(C(=O)OC(C(=O)c2ccc(C)cc2)c2ccccc2)c1 (stereo not drawn),-,?,-,-,-,14µM
c1ccc2sc(Sc3ncnc4sccc34)nc2c1,-,-,?,-,-,-
O=C(CCCn1c(=O)c2cccn2c2cccnc21)Nc1ccccc1C(F)(F)F,.,-,-,.,-,-
OC(CNC1CCCCC1)CON=C1CCSc2c(Cl)cccc21 (stereo not drawn),.,.,.,-,.,.
O=C(Nc1nc2n(n1)C(c1ccccc1)C=C(c1ccccc1)N2)c1ccco1 (stereo not drawn),56.2µM,-,?,-,-,-
Cc1nn(C)c(C(=O)Sc2cccc(Cl)c2)c1[N+](=O)[O-],-,-,?,4.2µM,40µM,-
NC(Cc1ccc(O)c([N+](=O)[O-])c1)C(=O)O (stereo not drawn),?,-,-,-,-,-
COc1cc(-c2cccs2)cc(=O)c2c(C)oc(C)c12,45µM,-,25µM,-,-,?
Cc1occc1C(=O)N=Nc1c(O)n(C)c2ccccc12,-,-,?,-,-,-
CCOC(=O)/C(=C/C=C1\Sc2cc(C)c(C)cc2N1CC)C(C)=O,16µM,-,10µM,-,-,-
COc1ccc(C(NC(=O)/C=C\c2ccco2)c2ccc(OC)c(OC)c2)cc1 (stereo not drawn),20µM,-,-,?,-,-
COc1ccc(-n2cnc(=S)[nH]c2=S)cc1,.,.,.,?,28µM,.
CNCCOc1nc(N2CCOCC2)nc(C)c1[N+](=O)[O-],-,-,-,-,-,-
O=C(O)C1(O)CC(O)C(O)C(O)C1 (stereo not drawn),-,-,-,.,-,-
CC1CCCCC1NC(=O)COC(=O)c1c2c(nc3ccccc13)/C(=C/c1ccco1)CC2 (stereo not drawn),-,-,?,11µM,-,-
N#CC1=C(N)Oc2cc(O)ccc2C1c1ccc(Br)s1 (stereo not drawn),-,.,.,30µM,-,.
CCc1ccc(NC(=O)c2ccc(F)c(S(=O)(=O)N3CCN(c4cc(C)ccc4C)CC3)c2)cc1,.,-,-,.,-,?
Cc1cccc(OCCN2C(=O)C(=O)c3cccc(C)c32)c1,-,-,-,-,?,-
O=C1OC(c2ccccc2)=N/C1=C\C=C\c1ccccc1[N+](=O)[O-],-,-,?,?,-,-
Cc1cccc(/C=C2\CS/C(=C\c3cccc(C)c3)C2=O)c1,-,-,3.5µM,-,-,-
Cc1ccc(-n2c(-c3ccc(Br)cc3)n[nH]c2=S)c(C)c1,.,.,.,-,.,.
COc1ccc(C2C(C(=O)Nc3ccccc3)=C(C)Nc3nc(-c4ccc(Cl)cc4)nn32)cc1 (stereo not drawn),.,?,-,.,-,-
CC(C)(C)NS(=O)(=O)c1ccc2[nH]c3c(c2c1)CCCCC3,-,.,.,-,-,.
NC(=S)N/N=C/c1coc2cc(Br)ccc2c1=O,-,?,16µM,-,-,-
COCCn1ccc2c(OCC(=O)Nc3ccccc3F)cccc2c1=O,.,-,-,.,-,-
O=C(O)c1ccc(-c2cccc(Cl)c2)o1,.,.,.,-,-,.
